These results are taken from PMC7862700, “An all-to-all approach to the identification of sequence-specific readers for epigenetic DNA modifications on cytosine”.

Common to all, as to test: DAPPL (digital affinity profiling via proximity ligation, sequencing); 10 mM Tris-HCl pH 7.5, 50 mM NaCl, 1 mM DTT, 4% glycerol, room temperature, 30 min; GST-TFs on glutathione beads, 16-mer random dsDNA library, 0.1% formaldehyde crosslink after washing; high values mean tight binding
What all share (settings): protein: recombinant; tags: N-terminal GST; dsDNA, one strand shown

One experiment has as its target T1, FLI1 (Homo sapiens, UniProt Q01543 1-452).
T1 sequence: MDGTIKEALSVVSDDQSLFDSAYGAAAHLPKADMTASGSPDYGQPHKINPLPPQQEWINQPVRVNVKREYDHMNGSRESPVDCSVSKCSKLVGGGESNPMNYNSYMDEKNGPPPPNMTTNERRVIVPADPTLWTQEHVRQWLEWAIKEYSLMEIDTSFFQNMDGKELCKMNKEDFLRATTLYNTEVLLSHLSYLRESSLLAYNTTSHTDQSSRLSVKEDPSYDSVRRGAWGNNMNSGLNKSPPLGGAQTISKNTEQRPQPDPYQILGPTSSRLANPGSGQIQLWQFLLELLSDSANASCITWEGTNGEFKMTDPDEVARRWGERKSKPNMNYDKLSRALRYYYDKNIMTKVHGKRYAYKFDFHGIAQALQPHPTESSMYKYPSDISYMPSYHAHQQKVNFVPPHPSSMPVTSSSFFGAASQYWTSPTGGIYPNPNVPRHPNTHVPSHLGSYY
In short, it runs like this:
(§1)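 Human transcription factors were made in yeast as GST fusions, captured on glutathione beads and barcoded with DNA. With a tag-only sample included, the pool was incubated with 200 nmole of a random double-stranded 16-mer DNA library in Tris/NaCl/DTT/glycerol buffer at room temperature for 30 min, then crosslinked with 0.1% formaldehyde after washing, ligated by proximity, amplified and sequenced. For binding signal, each hexamer's read frequency for a factor is divided by its frequency for the tag-only sample.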

Another experiment deals with T2, ELK1 (Homo sapiens, UniProt P19419 1-428).
T2 sequence: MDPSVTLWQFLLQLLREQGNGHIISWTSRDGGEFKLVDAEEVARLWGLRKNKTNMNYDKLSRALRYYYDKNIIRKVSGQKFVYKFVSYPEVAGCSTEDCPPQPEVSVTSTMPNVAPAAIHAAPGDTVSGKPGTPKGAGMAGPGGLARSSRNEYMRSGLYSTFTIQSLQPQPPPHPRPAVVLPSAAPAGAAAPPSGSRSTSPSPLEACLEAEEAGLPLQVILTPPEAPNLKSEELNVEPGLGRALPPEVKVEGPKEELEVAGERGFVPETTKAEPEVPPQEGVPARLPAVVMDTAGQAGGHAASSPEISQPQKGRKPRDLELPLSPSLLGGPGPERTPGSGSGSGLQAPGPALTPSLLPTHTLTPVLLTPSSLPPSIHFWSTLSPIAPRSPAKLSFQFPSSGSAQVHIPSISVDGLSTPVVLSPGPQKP
The procedure, abridged: as §1

In another experiment the target is T3, GABPA (Homo sapiens, UniProt Q06546 1-454).
T3 sequence: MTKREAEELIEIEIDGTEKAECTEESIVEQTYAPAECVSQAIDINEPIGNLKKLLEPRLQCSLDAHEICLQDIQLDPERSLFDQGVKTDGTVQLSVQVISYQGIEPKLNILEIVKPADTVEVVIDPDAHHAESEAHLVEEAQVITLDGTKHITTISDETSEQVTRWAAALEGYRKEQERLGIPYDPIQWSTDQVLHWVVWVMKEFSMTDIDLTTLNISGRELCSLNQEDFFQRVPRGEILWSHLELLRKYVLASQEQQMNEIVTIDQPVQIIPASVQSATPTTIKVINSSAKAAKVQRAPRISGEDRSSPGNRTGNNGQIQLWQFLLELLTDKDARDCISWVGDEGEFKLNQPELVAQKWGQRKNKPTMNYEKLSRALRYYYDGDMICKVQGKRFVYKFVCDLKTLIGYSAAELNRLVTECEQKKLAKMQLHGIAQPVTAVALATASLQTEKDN
In short, it runs like this:
as §1

Another experiment has as its target T4, ERG (Homo sapiens, UniProt P11308 1-479).
T4 sequence: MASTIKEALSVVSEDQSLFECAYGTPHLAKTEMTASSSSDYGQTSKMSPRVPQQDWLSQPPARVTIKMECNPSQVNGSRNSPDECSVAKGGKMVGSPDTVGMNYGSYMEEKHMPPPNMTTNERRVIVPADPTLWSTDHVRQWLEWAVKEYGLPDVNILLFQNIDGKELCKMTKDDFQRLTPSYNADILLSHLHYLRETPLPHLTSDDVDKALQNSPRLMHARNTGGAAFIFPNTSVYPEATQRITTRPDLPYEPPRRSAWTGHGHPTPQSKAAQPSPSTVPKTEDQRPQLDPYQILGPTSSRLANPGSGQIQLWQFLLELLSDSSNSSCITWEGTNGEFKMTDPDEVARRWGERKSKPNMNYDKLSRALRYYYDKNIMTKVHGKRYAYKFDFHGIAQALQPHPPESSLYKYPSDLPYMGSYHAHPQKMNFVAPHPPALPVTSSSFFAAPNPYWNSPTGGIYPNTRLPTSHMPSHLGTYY
In short, it runs like this:
as §1

In the next experiment the target is ELF1 (Homo sapiens, UniProt P32519 1-619). In short, it runs like this: as §1
Chain of ELF1 (P32519 whole entry): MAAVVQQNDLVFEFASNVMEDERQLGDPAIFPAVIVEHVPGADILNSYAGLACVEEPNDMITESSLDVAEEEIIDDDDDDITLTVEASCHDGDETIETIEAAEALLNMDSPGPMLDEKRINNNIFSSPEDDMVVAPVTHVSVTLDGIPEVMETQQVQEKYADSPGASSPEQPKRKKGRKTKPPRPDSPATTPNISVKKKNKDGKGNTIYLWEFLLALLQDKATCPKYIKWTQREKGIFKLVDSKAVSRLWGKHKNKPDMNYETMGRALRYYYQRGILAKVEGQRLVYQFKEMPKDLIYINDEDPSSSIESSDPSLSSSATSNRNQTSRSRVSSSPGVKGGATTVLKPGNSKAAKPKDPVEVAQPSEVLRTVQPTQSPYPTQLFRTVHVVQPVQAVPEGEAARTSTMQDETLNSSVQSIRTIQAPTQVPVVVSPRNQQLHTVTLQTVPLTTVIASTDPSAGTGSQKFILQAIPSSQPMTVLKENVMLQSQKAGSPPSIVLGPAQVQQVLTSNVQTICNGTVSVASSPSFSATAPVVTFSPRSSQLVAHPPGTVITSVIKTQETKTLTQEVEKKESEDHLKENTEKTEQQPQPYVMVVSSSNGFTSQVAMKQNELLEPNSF
A further experiment has as its target T5, EHF (Homo sapiens, UniProt Q9NZC4 1-300).
T5 sequence: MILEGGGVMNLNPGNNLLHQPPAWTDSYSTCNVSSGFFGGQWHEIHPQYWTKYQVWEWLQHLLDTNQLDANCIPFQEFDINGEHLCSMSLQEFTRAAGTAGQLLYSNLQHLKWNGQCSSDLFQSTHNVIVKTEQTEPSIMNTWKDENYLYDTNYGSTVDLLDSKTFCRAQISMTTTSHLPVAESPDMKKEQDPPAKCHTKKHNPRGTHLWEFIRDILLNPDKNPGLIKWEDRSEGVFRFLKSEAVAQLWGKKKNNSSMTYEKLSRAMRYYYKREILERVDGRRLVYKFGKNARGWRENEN
The procedure, abridged:
as §1

The target of the next experiment is T6, SPIC (Homo sapiens, UniProt Q8N5J4 1-248).
T6 sequence: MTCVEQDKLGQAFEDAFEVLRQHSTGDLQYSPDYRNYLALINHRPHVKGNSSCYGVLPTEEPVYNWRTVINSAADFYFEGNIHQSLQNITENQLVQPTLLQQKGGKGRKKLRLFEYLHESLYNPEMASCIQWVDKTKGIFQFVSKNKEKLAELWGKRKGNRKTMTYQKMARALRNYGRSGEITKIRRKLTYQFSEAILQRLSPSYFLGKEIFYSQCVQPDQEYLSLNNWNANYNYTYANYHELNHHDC
In short, it runs like this: as §1

The next experiment deals with ELF4 (Homo sapiens, UniProt Q99607 1-663). In short, it runs like this: as §1
Chain of ELF4 (Q99607 whole entry): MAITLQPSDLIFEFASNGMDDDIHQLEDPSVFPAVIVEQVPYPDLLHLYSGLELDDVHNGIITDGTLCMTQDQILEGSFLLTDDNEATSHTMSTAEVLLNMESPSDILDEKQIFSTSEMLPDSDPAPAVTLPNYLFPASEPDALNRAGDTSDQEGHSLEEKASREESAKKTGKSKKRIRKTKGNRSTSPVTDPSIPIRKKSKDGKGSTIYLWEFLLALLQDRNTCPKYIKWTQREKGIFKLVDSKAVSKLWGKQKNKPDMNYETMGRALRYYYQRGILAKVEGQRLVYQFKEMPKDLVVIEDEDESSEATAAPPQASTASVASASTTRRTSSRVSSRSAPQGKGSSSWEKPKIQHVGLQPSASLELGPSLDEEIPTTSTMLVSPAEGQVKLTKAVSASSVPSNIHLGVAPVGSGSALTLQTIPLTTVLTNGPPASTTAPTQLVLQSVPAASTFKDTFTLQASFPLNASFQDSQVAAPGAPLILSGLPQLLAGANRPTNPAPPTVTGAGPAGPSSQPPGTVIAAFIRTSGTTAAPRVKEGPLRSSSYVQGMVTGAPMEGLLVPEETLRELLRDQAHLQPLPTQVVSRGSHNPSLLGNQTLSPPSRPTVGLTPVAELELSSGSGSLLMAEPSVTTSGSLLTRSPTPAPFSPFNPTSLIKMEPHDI
Another experiment addresses T7, ETV2 (Homo sapiens, UniProt O00321 1-342).
T7 sequence: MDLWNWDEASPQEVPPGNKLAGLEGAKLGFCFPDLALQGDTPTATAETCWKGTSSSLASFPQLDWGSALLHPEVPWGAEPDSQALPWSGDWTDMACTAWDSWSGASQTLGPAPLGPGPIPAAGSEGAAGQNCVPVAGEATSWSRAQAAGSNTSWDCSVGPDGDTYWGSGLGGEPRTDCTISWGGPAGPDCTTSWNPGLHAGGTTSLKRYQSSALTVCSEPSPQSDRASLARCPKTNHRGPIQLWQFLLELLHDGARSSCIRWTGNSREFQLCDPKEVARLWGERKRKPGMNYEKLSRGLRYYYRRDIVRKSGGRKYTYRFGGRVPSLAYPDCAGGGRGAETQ
In short, it runs like this:
as §1

For another experiment, the target named is T8, ELF3 (Homo sapiens, UniProt P78545 1-371).
T8 sequence: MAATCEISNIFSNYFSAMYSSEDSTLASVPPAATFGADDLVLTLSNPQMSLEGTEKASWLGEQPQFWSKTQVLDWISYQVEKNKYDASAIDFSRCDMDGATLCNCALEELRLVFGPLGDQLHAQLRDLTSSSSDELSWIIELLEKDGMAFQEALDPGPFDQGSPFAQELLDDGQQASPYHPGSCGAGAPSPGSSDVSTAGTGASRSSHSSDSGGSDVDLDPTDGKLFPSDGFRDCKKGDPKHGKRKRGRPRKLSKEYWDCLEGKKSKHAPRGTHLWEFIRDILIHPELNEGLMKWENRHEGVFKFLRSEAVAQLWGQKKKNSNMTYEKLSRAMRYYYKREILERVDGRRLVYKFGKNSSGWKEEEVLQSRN
In short, it runs like this: as §1

For a further experiment, the target named is ETV1 (Homo sapiens, UniProt P50549 1-477). The procedure, abridged:
as §1

The target of another experiment is T9, ERF (Homo sapiens, UniProt P50548 1-548).
T9 sequence: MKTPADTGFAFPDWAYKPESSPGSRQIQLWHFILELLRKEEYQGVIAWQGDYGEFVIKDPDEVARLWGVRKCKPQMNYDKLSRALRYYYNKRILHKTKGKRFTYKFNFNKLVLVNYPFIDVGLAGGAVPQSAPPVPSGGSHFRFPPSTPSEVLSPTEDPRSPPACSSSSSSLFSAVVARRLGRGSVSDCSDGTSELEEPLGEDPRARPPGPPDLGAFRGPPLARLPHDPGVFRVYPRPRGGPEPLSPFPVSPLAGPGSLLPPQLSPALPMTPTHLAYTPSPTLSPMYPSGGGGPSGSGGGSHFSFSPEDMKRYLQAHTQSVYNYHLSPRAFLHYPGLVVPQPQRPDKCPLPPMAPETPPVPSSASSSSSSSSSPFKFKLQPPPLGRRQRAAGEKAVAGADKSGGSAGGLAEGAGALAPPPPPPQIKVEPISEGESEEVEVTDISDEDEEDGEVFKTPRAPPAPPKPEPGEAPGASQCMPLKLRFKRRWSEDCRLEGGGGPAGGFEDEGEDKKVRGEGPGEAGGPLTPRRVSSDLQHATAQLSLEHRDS
In short, it runs like this:
as §1

For another experiment, the target named is T10, ETV3L (Homo sapiens, UniProt Q6ZN32 1-361).
T10 sequence: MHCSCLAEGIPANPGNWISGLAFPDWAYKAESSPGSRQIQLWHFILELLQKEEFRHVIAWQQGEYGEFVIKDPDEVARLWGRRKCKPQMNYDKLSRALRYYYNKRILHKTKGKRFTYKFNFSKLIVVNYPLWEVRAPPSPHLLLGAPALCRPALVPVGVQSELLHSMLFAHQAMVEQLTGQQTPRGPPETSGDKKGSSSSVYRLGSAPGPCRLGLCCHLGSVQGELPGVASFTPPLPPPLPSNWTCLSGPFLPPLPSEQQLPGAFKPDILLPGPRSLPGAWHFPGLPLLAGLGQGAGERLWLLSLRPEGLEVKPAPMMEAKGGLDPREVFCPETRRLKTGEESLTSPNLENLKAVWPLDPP
In short, it runs like this:
as §1

The next experiment has as its target T11, ETV7 (Homo sapiens, UniProt Q9Y603 1-341).
T11 sequence: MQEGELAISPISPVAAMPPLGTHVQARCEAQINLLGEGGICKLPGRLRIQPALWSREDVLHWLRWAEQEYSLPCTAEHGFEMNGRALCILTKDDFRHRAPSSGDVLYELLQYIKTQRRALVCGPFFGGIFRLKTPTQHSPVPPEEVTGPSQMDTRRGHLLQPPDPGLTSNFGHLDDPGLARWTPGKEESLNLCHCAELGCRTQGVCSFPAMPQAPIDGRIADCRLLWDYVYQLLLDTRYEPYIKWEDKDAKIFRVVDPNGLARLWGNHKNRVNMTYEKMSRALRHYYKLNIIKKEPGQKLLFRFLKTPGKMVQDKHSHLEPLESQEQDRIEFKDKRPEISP
The procedure, abridged:
as §1

The next experiment concerns the target ETV6 (Homo sapiens, UniProt P41212 1-452). The procedure, abridged:
as §1

The next experiment concerns the target T12, ETS2 (Homo sapiens, UniProt P15036 1-469).
T12 sequence: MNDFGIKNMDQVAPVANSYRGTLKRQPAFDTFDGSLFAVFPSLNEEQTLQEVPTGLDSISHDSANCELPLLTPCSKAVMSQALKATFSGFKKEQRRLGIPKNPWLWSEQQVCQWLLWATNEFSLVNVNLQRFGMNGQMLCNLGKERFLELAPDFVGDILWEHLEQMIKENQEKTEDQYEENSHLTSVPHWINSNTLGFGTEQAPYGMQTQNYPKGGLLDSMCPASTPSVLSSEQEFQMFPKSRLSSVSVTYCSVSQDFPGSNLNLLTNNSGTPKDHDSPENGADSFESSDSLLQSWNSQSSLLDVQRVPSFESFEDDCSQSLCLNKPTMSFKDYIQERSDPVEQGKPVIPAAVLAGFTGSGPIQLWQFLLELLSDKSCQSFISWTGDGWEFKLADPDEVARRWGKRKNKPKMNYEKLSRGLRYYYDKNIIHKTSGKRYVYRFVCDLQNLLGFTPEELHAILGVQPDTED
In short, it runs like this:
as §1

Chain of ETV1 (P50549 whole entry): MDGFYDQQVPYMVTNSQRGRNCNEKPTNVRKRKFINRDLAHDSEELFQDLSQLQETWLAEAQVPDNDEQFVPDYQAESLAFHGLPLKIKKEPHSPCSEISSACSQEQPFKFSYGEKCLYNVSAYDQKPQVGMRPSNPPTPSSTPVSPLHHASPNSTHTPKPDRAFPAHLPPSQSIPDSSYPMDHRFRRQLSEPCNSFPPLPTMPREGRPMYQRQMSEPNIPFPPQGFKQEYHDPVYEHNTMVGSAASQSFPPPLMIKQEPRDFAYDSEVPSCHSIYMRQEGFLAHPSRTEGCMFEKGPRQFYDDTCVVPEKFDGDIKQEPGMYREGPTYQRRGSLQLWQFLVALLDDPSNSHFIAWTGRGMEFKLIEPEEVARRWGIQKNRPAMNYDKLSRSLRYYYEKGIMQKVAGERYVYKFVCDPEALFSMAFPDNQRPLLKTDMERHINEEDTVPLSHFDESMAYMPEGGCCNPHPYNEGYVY
Chain of ETV6 (P41212 whole entry): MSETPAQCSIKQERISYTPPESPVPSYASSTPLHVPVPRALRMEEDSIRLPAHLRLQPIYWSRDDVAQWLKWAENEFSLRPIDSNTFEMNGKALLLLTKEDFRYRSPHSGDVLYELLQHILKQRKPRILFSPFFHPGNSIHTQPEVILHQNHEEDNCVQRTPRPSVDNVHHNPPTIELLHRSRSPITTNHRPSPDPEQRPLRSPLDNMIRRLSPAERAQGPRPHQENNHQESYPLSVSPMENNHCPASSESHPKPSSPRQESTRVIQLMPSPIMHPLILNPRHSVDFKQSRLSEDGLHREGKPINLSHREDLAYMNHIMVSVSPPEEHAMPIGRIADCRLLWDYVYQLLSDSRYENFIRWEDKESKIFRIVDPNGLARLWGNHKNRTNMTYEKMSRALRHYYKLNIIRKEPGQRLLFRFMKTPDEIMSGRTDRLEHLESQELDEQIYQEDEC

As for CACACC, the binding signal was 1.07 fold enrichment (6-mer frequency, TF over GST control) with FLI1; 1.07 fold enrichment (6-mer frequency, TF over GST control) with ELK1; 1.01 fold enrichment (6-mer frequency, TF over GST control) with GABPA; 1.04 fold enrichment (6-mer frequency, TF over GST control) with ERG; 1.02 fold enrichment (6-mer frequency, TF over GST control) with ELF1; 1.04 fold enrichment (6-mer frequency, TF over GST control) with EHF. The binding signal is 1.09 fold enrichment (6-mer frequency, TF over GST control) in the experiment with SPIC; 1.06 fold enrichment (6-mer frequency, TF over GST control) with ELF4; 1.03 fold enrichment (6-mer frequency, TF over GST control) in the experiment with ETV2; 1.02 fold enrichment (6-mer frequency, TF over GST control) with ELF3; 1.14 fold enrichment (6-mer frequency, TF over GST control) with ETV1; 1.02 fold enrichment (6-mer frequency, TF over GST control) with ERF. Further, the binding signal in the experiment with ETV3L was 1.02 fold enrichment (6-mer frequency, TF over GST control); in the experiment with ETV7 it was 1.01 fold enrichment (6-mer frequency, TF over GST control); with ETV6, 1.01 fold enrichment (6-mer frequency, TF over GST control).

With ATTGAG, the binding signal with FLI1 was 1.08 fold enrichment (6-mer frequency, TF over GST control); in the experiment with ELK1, 1.12 fold enrichment (6-mer frequency, TF over GST control); in the experiment with ELF1, 1 fold enrichment (6-mer frequency, TF over GST control); with EHF, 1.01 fold enrichment (6-mer frequency, TF over GST control); with ELF4, 1.05 fold enrichment (6-mer frequency, TF over GST control); with ELF3, 1 fold enrichment (6-mer frequency, TF over GST control). In addition, the binding signal with ETV1 is 1.01 fold enrichment (6-mer frequency, TF over GST control); in the experiment with ERF, 1.02 fold enrichment (6-mer frequency, TF over GST control); in the experiment with ETS2, 1 fold enrichment (6-mer frequency, TF over GST control); with ETV7, 1.08 fold enrichment (6-mer frequency, TF over GST control).
